Bioassay records (PubChem)
This is a sample that favours compounds with a hit; in the whole collection about 2% have one here.
H9c2 TAG inh: reduces triacylglycerol accumulation in H9c2 cells | Nile Red lipid (TAG) fluorescence; cells loaded with 200 µM oleic acid | inhibition, % at 12.5 µM | 0.66% of 230,000 active | AID 651582;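 active = pattern-corrected inhibition of lipid staining of at least 50% with the nuclear-stain viability signal not falling by more than 50%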;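 note: 0% = DMSO wells and 100% = triacsin C control wells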
CHT allo act: allosteric activators of human choline transporter CHT. Q9GZV3. CHT-expressing cells, membrane potential dye, choline EC20; stronger effect = higher value; LV-AA mutant CHT in HEK293 cells. B-score at 10 µM. 0.49% of 310,000 active. AID 488977;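 active = initial fluorescence not abnormally high and integrated response B-score, plate-corrected, over 3 SD above library mean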
Target sequence (Q9GZV3 whole entry, looked up): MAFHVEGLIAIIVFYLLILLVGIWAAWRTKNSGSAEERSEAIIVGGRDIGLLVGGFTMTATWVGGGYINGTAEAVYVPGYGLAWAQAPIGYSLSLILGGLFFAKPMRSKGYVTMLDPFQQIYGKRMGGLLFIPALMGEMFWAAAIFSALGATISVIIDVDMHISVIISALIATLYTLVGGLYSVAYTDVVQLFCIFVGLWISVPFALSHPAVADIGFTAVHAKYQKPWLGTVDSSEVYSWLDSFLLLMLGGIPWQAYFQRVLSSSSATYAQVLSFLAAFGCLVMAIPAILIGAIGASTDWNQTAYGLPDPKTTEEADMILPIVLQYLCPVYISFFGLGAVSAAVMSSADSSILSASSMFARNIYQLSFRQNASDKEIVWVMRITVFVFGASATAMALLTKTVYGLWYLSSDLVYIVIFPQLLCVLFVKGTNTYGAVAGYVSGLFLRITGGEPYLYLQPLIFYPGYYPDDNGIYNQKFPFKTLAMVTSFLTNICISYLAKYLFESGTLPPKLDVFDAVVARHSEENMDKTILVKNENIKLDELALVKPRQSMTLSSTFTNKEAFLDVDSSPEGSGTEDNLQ
CHT block: inhibits the human high affinity choline transporter | CHT-expressing cells, membrane potential dye, choline response; stronger effect = lower value | Q9GZV3 | 0.86% of 310,000 active | B-score at 10 µM | AID 488975;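 active = B-score over 3 SD under the library average, and starting fluorescence ratio not unusually high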;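 note: choline stimulus applied at its EC90 after an EC20 pre-addition; B-score computed on integrated fluorescence ratio after choline addition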
Kir21 inh: blocks the mouse Kir2.1 inward-rectifier potassium channel; B-score at 10 µM; HEK293-Kir2.1, FluxOR thallium flux fluorescence; stronger effect = lower value; 0.85% of 310,000 active; P35561; AID 1672;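 active = fluorescence ratio B-score at or below minus 3 SD of library scores, with starting-brightness B-score within 2 SD, cut at about -4.2 in these data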;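 note: channel flux triggered by added potassium and thallium sulfate stimulus; B-score of peak minus minimum fluorescence over baseline after thallium stimulus; more negative B-score means stronger Kir2.1 block with less thallium influx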
H9c2 TAG conf: confirmation of triacylglycerol accumulation inhibitors; shares compounds with H9c2 TAG inh; H9c2 lipid accumulation, Nile Red fluorescence; cells loaded with 200 µM oleic acid; inhibition, % at 12.5 µM; 71% of 990 active; AID 651629;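 active = mean inhibition across replicates of 40% or more; inactive = mean inhibition below 40%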;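 note: plate controls were DMSO only wells for no effect and Triacsin C treated wells for full effect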
* = called active by the depositor; i = inactive; / = no result shown; ! = not active in a repeat.

SMILES	H9c2 TAG inh	CHT allo act	CHT block	Kir21 inh	H9c2 TAG conf
O=C(NCCS(=O)(=O)N1CCN(Cc2ccccc2)CC1)c1ccc(F)cc1	-7	i	i	-1.9	/
COc1ccc(NC(=O)c2nc(C)c(C3(C)CC(c4ccccc4)=NO3)s2)cc1 (configuration not stated)	76*	i	i	0.58	94*
O=C(CSc1nc(-c2ccco2)cc(C(F)(F)F)n1)Nc1ccc2c(c1)CCC2	52*	i	i	0.04	25
COCCSc1nc2c(c(=O)[nH]c(=O)n2C)n1CCCc1ccccc1	/	i	i	0.23	/
CSc1ncccc1C(=O)OCC(=O)NC12CC3CC(CC(C3)C1)C2	-4	/	/	/	/
Cc1[nH]c2ccccc2c1C(=O)COC(=O)c1ccccc1O	7	/	/	/	/
Nc1c(C(=O)NC2CCCC2)c2nc3ccccc3nc2n1/N=C/c1cccnc1	69*	i	i	0.47	72*
O=C1CC2(CCN(C(=O)c3cccc(Cl)c3)CC2)Oc2ccccc21	-13	i	i	0.7	/
Cn1nc(-c2ccc(Cl)cc2)c2cc(C(=O)NC3CC3)sc21	76*	i	i	0.59	70*
COc1ccc(CNC(=O)OCCN2CCN(S(=O)(=O)c3ccc(C)cc3)CCC2=O)cc1	72*	i	i	-1	1
COc1ccccc1N1CCN(CC(=O)Nc2cc(C)nn2-c2nc(C)cc(C)n2)CC1	55*	/	/	/	56*
COc1cccc(-c2cc(C(=O)Nc3ccc([N+](=O)[O-])cn3)c3ccccc3n2)c1	/	i	i	-0.16	/
CCOC(=O)c1c[nH]c2c3c(ccc2c1=O)CCCC3	/	i	i	-0.05	/
Cc1cc(C)nc(Sc2ncnc(N)c2[N+](=O)[O-])n1	61*	i	i	0	37
Nc1nc2ccccc2nc1N1CCCC1	/	i	i	-1	/
COc1cccc(Cn2c3ccc(NC(=O)CCc4ccc(F)cc4)cc3c(=O)n2C)c1	52*	/	/	/	69*
Cc1cc[n+](CC[n+]2ccc(C)cc2)cc1	-2	i	i	-0.44	/
C(=C\c1ccccc1)/CNn1cnnc1	/	i	i	2	/
O=C(Nc1ccc(OC(F)(F)C(F)F)c(NC(=O)c2cccc(F)c2)c1)c1cccc(F)c1	9	i	i	-0.02	/
CC1CC(C)CN(CC(=O)c2cccs2)C1 (configuration not stated)	59*	i	i	-0.12	6
C[C@@]12CCC=C[C@H]1[C@H](c1ccoc1)N(Cc1ccccc1)C2=O	79*	i	i	-1	12
COC(=O)c1cc(NC(=O)c2c(Cl)nc3sccn23)cc(C(=O)OC)c1	70*	i	i	-1.5	87*
CS(=O)(=O)N1CCCCC1c1cc(C(=O)Nc2cccc3c2CCCC3)no1 (configuration not stated)	22	/	/	/	/
CCc1nc(C)c(C(=O)N2CCCC(C(=O)Nc3cccc(-c4cccc(C)c4)c3)C2)o1 (configuration not stated)	50*	i	i	-0.07	47*
Cn1cc(CN2CCC(C(=O)NC(c3ccc(F)cc3)c3ccc4ccccc4n3)CC2)c2ccccc21 (configuration not stated)	103*	/	/	/	98*
SMILES	H9c2 TAG inh	CHT allo act	CHT block	Kir21 inh	H9c2 TAG conf
CC(=O)Nc1ccc(SC[C@H](CC(C)C)N2CCN(CC(C)C)CCC2=O)cc1	67*	i	i	0.76	1
Cc1ccc(Cn2c(C)c(C(=O)NCC(C)C)sc2=O)cc1	0	/	/	/	/
COc1cc(NC(=O)c2cnc(N)s2)cc(C(=O)Nc2cccc(C(F)(F)F)c2)c1	35	i	i	3.6	/
COc1ccc(CCn2c(-n3nc(C)cc3C)nc3c2c(=O)[nH]c(=O)n3C)cc1	54*	i	i	0	62*
COc1ccc(CC(N)c2csc(NC(=O)c3cccc(OC(F)(F)F)c3)n2)cc1 (configuration not stated)	52*	/	/	/	34
O=C(Nc1ccc(F)cc1)c1cc(Cl)sc1Cl	52*	i	i	-0.23	-4
O=C(/C=C/c1ccc(OCCCF)cc1)NCc1ccc(Cl)c(Cl)c1	62*	i	i	0.01	52*
Cc1ccc(SCC(=O)NNC(=O)CNC(=O)c2ccc(Br)cc2)cc1	7	/	/	/	/
CCOc1ccc(C(=O)Nc2nnc(NC(=S)Nc3ccccc3)s2)cc1	51*	i	i	0.34	42*
CCC(C)C(=O)N1c2ccccc2C(=C2SC(C(=O)OC)=C(C(=O)OC)S2)C(=S)C1(C)C (configuration not stated)	49	i	i	-0.09	/
COc1cc(C#Cc2c(-c3cncn3C)n(C)c3ccc(-c4cnc(N5CCOCC5)nc4)cc23)cc(OC)c1	73*	/	/	/	65*
COc1ccc(-c2sc3ccc(N4CCOCC4)cc3c2C#CCCO)cc1	51*	/	/	/	55*
COc1ccc(C2c3cc4c(cc3OC(N3CCOCC3)C2C)OCO4)c(OC)c1 (configuration not stated)	55*	/	/	/	75*
COc1ccc(-c2csc(NC(=O)CC(C)C)n2)cc1	65*	i	i	0.01	32
C=CCn1c(N)c(C(=O)Nc2cccc(C)c2)c2nc3ccccc3nc21	49	i	i	0.61	/
CC(=O)Nc1ccc(C(=O)Nc2nc(-c3ccccn3)cs2)cc1	5	i	i	0.05	/
Cc1cc(Nc2ccc(C)c(Cl)c2)nc(N2CCOCC2)n1	72*	i	i	3.3	41*
Cc1cc(Cl)c(OCCCNCc2ccccc2)c(Br)c1	5	i	i	-11	/
COc1ccc(CCNc2nnc(Sc3nnnn3-c3ccccc3)s2)cc1OC	97*	i	i	-4.5*	76*
CCOc1ccccc1C1C2=C(COC2=O)Nc2cc3c(cc21)OCO3 (configuration not stated)	53*	i	i	-0.04	53*
Nc1ncnc2c1ncn2[C@@H]1O[C@H](CNCc2cn(CC(=O)NC3CC3)c3ccccc23)[C@@H](O)[C@H]1O	76*	/	/	/	5
CCOc1ccccc1NC(=O)c1cccc(NC(=O)c2ccco2)c1	79*	i	i	0.06	82*
Cc1ccc(NC(=O)/C=N/OCC(=O)NCc2ccccc2Cl)cc1	-9	i	i	-0.98	/
CC1CCCCN1C(=O)COc1ccc(F)cc1 (configuration not stated)	6	i	i	1.1	/
